Assay outcomes as filed in PubChem.
BoNT-A LC inh2 = blocks Botulinum neurotoxin A light chain protease; multiplex microsphere protease substrate cleavage, flow cytometry; inhibition, % at 10 µM; actives 0.17% (n = 360,000); also: plate controls were buffer without enzyme for full effect and enzyme alone for no effect
BoNT F protease = inhibitors of Botulinum neurotoxin F light chain protease. Multiplex microsphere protease cleavage assay, flow cytometry. inhibition, % at 10 µM. actives 0.22% (n = 360,000); in the data active = inhibition above about 35%, passing the limit was not always enough; inconclusive = no clear call, values can overlap the other calls; also: plate controls were buffer without enzyme for full effect and enzyme alone for no effect
Autofluor counter = compound fluorescence in toxin protease inhibitor counterscreen. compound autofluorescence counterscreen, microsphere flow cytometry; hits give high values. fluorescence intensity (concentration not given with the values). actives 3.1% (n = 360,000). AID 624483; in the data active = fluorescence intensity above about 16000; inconclusive = no clear call, values can overlap the other calls
Anthrax LF prot = inhibitors of Bacillus anthracis lethal factor protease; P15917; multiplex microsphere protease cleavage assay, LF; inhibition, % at 10 µM; actives 0.12% (n = 360,000); AID 588501; also: plate controls were buffer without enzyme for full effect and enzyme alone for no effect
Target sequence (P15917 whole entry, looked up): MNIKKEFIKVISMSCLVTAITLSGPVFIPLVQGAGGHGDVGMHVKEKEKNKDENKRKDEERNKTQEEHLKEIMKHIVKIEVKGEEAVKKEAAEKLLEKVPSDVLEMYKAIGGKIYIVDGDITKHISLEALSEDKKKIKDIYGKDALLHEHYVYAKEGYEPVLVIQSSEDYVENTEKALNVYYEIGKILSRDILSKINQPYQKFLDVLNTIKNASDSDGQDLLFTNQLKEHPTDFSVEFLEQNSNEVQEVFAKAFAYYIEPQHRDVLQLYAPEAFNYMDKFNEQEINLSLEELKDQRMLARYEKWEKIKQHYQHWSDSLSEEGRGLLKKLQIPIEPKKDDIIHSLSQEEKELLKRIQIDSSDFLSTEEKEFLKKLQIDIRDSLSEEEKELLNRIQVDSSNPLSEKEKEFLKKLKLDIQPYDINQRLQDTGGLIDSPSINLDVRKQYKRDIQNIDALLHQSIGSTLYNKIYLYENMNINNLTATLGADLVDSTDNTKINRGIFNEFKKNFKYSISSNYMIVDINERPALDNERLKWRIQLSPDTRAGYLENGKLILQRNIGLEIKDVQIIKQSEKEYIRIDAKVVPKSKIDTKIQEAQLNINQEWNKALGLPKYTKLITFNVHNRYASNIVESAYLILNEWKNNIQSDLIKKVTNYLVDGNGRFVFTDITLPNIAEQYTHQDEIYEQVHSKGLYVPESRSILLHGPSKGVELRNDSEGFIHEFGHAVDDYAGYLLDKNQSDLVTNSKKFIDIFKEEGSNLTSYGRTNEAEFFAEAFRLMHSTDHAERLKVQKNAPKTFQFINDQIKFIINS
Active calls of the source: *. Shown are actives, neighbours in structure and some others; about 3.5% of the full set was active somewhere. Rule as the data show it, unless noted: active = inhibition above about 30%; inconclusive = no clear call, values can overlap the other calls; inactive = below that.

How did CCCn1nc(NC(=O)C2CCCO2)c2cc3ccc(C)cc3nc21 (centres undefined) do in these assays?
BoNT-A LC inh2: 2.6; BoNT F protease: inconclusive; Autofluor counter: 4534; Anthrax LF prot: -33.5

Results for COC(=O)CSc1nc2c(c(-c3ccco3)c1C#N)CCCC2 ?
BoNT-A LC inh2: -3.2; BoNT F protease: -42.5; Autofluor counter: 4007; Anthrax LF prot: -11.4

Results for Cn1nc(C(C)(C)C)cc1C(=O)NCc1ccc(N2CCCC2=O)cc1 ?
BoNT-A LC inh2: inconclusive; BoNT F protease: 0.1; Autofluor counter: 23561*; Anthrax LF prot: -3.9

How did Cn1c(CCC(=O)Nc2cc(S(C)(=O)=O)ccc2Cl)nc2cc(S(=O)(=O)N3CCOCC3)ccc21 do in these assays?
BoNT-A LC inh2: 0.9; BoNT F protease: 10.7; Autofluor counter: 6389; Anthrax LF prot: 2.4

Results for CCOc1ccc(N(C(C)C(=O)N2CCCCCC2)S(C)(=O)=O)cc1 (centres undefined) ?
BoNT-A LC inh2: -0.8; BoNT F protease: -0.5; Autofluor counter: 3882; Anthrax LF prot: -1.2

How did COc1ccc([N+](=O)[O-])cc1NC1CCN(C(=O)c2cccs2)CC1 do in these assays?
BoNT-A LC inh2: -2.2; BoNT F protease: -5.8; Autofluor counter: 4898; Anthrax LF prot: 2.9

Results for O=C(CSCc1ccc(F)cc1)N1CCN(c2ccccc2)CC1 ?
BoNT-A LC inh2: -4.8; BoNT F protease: -3.3; Autofluor counter: 23909*; Anthrax LF prot: -1.1

What do the screens show for `CCOC(=O)N1CCN(S(=O)(=O)c2ccc(OCC)c(C)c2)CC1`?
BoNT-A LC inh2: -0.4; BoNT F protease: -5.8; Autofluor counter: 2116; Anthrax LF prot: 2.6

How did COc1cc(NC(=O)C2(C)CCCN2C)cc(OC)c1OC (centres undefined) do in these assays?
BoNT-A LC inh2: 0.1; BoNT F protease: 0.4; Autofluor counter: 3011; Anthrax LF prot: 2.1

What do the screens show for `Cc1ccc(-c2noc(CCC(=O)NCc3ccco3)n2)cc1`?
BoNT-A LC inh2: 0.2; BoNT F protease: -1.6; Autofluor counter: 19424*; Anthrax LF prot: -3.3

Results for Cc1ccc(NC(=O)c2ccc(C)cc2)cc1 ?
BoNT-A LC inh2: -0.4; BoNT F protease: -8.7; Autofluor counter: 4318; Anthrax LF prot: -3.5

Results for Cc1ccc(NC(=O)CNc2ccc(OC(C)C)cc2)c(C)c1 ?
BoNT-A LC inh2: 2.8; BoNT F protease: -19.9; Autofluor counter: 19175*; Anthrax LF prot: -7.6

What do the screens show for `COC(=O)c1sc(NC(=O)COc2ccc(C)cc2)nc1C`?
BoNT-A LC inh2: 1.0; BoNT F protease: 3.6; Autofluor counter: 20397*; Anthrax LF prot: 1.0

What do the screens show for `COc1ccc(/C=C2\C(=O)NCC(=O)N2C)cc1`?
BoNT-A LC inh2: 4.6; BoNT F protease: 87.7*; Autofluor counter: 6212; Anthrax LF prot: 34.2*

How did O=C(c1cc2c(=O)n3ccccc3nc2s1)N1CCOCC1 do in these assays?
BoNT-A LC inh2: -3.4; BoNT F protease: -3.5; Autofluor counter: 21556*; Anthrax LF prot: 0.3

How did COC(=O)c1ccc(Oc2nc(Nc3ccccc3)nc(N(C)C)n2)cc1 do in these assays?
BoNT-A LC inh2: -4.0; BoNT F protease: -5.7; Autofluor counter: 20995*; Anthrax LF prot: 0.4

Results for COc1ccc(NC(=O)CSc2ccc3c4c(cccc24)C(=O)c2ccccc2-3)cc1 ?
BoNT-A LC inh2: 22.8; BoNT F protease: 8.0; Autofluor counter: 9656; Anthrax LF prot: 14.4

What do the screens show for `O=C(CCCC(=O)OCC(Cl)=C(Cl)Cl)Nc1ccccc1`?
BoNT-A LC inh2: 0.9; BoNT F protease: -2.6; Autofluor counter: 2522; Anthrax LF prot: -0.4

How did COc1ccc(C(=O)N2CCCC2)cc1 do in these assays?
BoNT-A LC inh2: 2.5; BoNT F protease: 8.3; Autofluor counter: 14996; Anthrax LF prot: -10.5

What do the screens show for `COc1ccc(Cn2c(SCc3ccc(C)cc3)nc3cc(OC)c(OC)cc3c2=N)cc1Cl`?
BoNT-A LC inh2: -1.2; BoNT F protease: -4.5; Autofluor counter: 16606*; Anthrax LF prot: -2.1

Results for CCN(CC)S(=O)(=O)c1cccc(C(=O)NCCc2ccccc2)c1 ?
BoNT-A LC inh2: -2.6; BoNT F protease: 0.5; Autofluor counter: 16952*; Anthrax LF prot: -2.7

What do the screens show for `COc1ccc(CC(=O)N/N=C/c2cccs2)cc1OC`?
BoNT-A LC inh2: 2.2; BoNT F protease: 48.7*; Autofluor counter: 3446; Anthrax LF prot: -9.5

What do the screens show for `CN(Cc1ccccc1)c1nc2c(c(=O)[nH]c(=O)n2C)n1Cc1ccccc1Cl`?
BoNT-A LC inh2: inconclusive; BoNT F protease: -0.7; Autofluor counter: 22859*; Anthrax LF prot: -3.8

What do the screens show for `CCOC(=O)N1CCN(C(=O)Nc2ccc(Cl)cc2)CC1`?
BoNT-A LC inh2: 0.3; BoNT F protease: 4.3; Autofluor counter: 4208; Anthrax LF prot: -1.9

How did Cc1cc(S(=O)(=O)NCc2ccccc2)ccc1OCC(=O)NCc1ccccn1 do in these assays?
BoNT-A LC inh2: -2.6; BoNT F protease: 9.4; Autofluor counter: 3620; Anthrax LF prot: -11.0

Results for COc1ccccc1CNC(=O)CCCNC(=O)Cn1cnc2sc(C)c(C)c2c1=O ?
BoNT-A LC inh2: 0.2; BoNT F protease: -0.2; Autofluor counter: 5875; Anthrax LF prot: -0.7

How did CC(=O)OC(C=C(C)C)C/C(C)=C/COc1c2ccoc2cc2oc(=O)ccc12 (centres undefined) do in these assays?
BoNT-A LC inh2: 0.1; BoNT F protease: 3.1; Autofluor counter: 2878; Anthrax LF prot: -3.2

How did COc1ccc2c(c1)c(C(C)=O)c(C)n2-c1ccccc1OC do in these assays?
BoNT-A LC inh2: inconclusive; BoNT F protease: inconclusive; Autofluor counter: 3662; Anthrax LF prot: -18.2

Results for Cc1ccc(/C(C#N)=C\c2ccc(N3CCOCC3)o2)cc1 ?
BoNT-A LC inh2: -2.4; BoNT F protease: -11.4; Autofluor counter: 10448; Anthrax LF prot: -4.5

Results for COc1ccc(OC)c(NC(=O)CC2SC(=Nc3ccccc3)N(CCc3ccccn3)C2=O)c1 (centres undefined) ?
BoNT-A LC inh2: 1.1; BoNT F protease: -3.6; Autofluor counter: 2027; Anthrax LF prot: -1.0

Results for O=C(Nc1cc(C(F)(F)F)cc(C(F)(F)F)c1)c1ccc(Cn2cc(C(F)(F)F)ccc2=O)cc1 ?
BoNT-A LC inh2: inconclusive; BoNT F protease: -3.0; Autofluor counter: 20069*; Anthrax LF prot: 0.2

Results for Cc1cc(=O)oc(C)c1C(=O)NCC1COc2ccccc2O1 (centres undefined) ?
BoNT-A LC inh2: 6.0; BoNT F protease: 5.5; Autofluor counter: 20933*; Anthrax LF prot: -6.3

How did Cc1nc(NC(=O)/C=C/c2ccccc2)sc1C(=O)Nc1ccc(Cl)cc1 do in these assays?
BoNT-A LC inh2: -0.8; BoNT F protease: -1.6; Autofluor counter: 23690*; Anthrax LF prot: -4.0

Results for CCOCCCNC(=S)NNC(=O)CCn1nc(C)c(Br)c1C ?
BoNT-A LC inh2: -5.2; BoNT F protease: -4.7; Autofluor counter: 24089*; Anthrax LF prot: -0.6

Results for CCc1cccc(C)c1NC(=O)CSc1nc2ccncc2[nH]1 ?
BoNT-A LC inh2: 0.4; BoNT F protease: -3.3; Autofluor counter: 5473; Anthrax LF prot: -0.8

Results for CC(=O)Nc1ccc(NC2=Nc3ccccc3N3C2=Nc2c(c(C)nn2-c2ccccc2)C3c2ccccc2)cc1 (centres undefined) ?
BoNT-A LC inh2: 147.0*; BoNT F protease: 32.4; Autofluor counter: 3420; Anthrax LF prot: 68.2*
